# Measurements reported in PubChem BioAssay.
# Calls of active or inactive are those of the source. The rule behind the calls is not given here.
# Target: Pantothenate synthetase (Mycobacterium tuberculosis (strain ATCC 25618 / H37Rv)) (UniProt P9WIL5)
# Test: Recombinant Mtb pantothenate synthetase (PanC) inhibitors, coupled enzyme, confirmatory (AID 375);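 note: 0% = full reaction with vehicle and 100% = no enzyme background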
# Conditions: coupled enzyme assay; at 10 µM, stronger effect = higher value
# Pantothenate synthetase (Mycobacterium tuberculosis (strain ATCC 25618 / H37Rv)), sequence (P9WIL5 whole entry, looked up): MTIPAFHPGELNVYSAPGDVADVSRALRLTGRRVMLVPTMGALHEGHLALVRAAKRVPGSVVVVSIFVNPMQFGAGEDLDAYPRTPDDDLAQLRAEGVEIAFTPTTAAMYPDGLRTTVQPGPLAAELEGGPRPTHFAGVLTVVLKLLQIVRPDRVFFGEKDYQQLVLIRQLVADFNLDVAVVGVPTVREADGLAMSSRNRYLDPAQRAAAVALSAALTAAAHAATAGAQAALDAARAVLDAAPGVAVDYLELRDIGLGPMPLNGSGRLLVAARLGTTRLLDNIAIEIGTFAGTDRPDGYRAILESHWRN
row,Structure (SMILES),inhibition
1,Cc1cccc2cc(C#N)c(NCCNC(=O)NC3CCCCC3)nc12,1% (inactive)
2,COc1ccc(C(C)(C)C)cc1NC(=O)Nc1ccc2c(c1)OCO2,5% (inactive)
3,Cn1c(NCc2cccc(Br)c2)nc2ccccc21,1% (inactive)
4,CC1(C)Cc2ccccc2C(N)=C1C#N,5% (inactive)
5,Cc1cc(NS(=O)(=O)c2ccc(NC(=O)COc3ccc(Cl)cc3)cc2)no1,9% (inactive)
6,Cc1ccccc1-n1c(Cn2c(=O)sc3ccccc32)nnc1SCC(N)=O,3% (inactive)
7,Clc1ss/c(=N\c2ccccn2)c1Cl,0% (inactive)
8,CC1CCCCN1CCNC(=O)C1CCN(S(=O)(=O)c2cccc3cccnc23)CC1 (stereo not given),0% (inactive)
9,Nc1nnc(-c2cc3ccccc3oc2=O)s1,8% (inactive)
10,Cc1[nH]c2ccc(F)cc2c(=O)c1SC(F)(F)C(F)C(F)(F)F (stereo not given),1% (inactive)
11,COc1ccc(CCNS(=O)(=O)c2ccc3c(c2)OCCO3)cc1,0% (inactive)
12,CC(=O)C1=C(NC(=O)c2ccccc2F)C[C@@H]2[C@H]1C2(C)C,0% (inactive)
13,CCCCOC(=O)Cn1c(=O)oc2ccc(C)cc21,0% (inactive)
14,CCc1nnc(NC(=O)CSc2nnc(Cc3ccccc3)n2-c2ccc(OC)cc2)s1,7% (inactive)
15,COc1ccc(C)cc1NC(=O)c1nc2nc(C)cc(C)n2n1,7% (inactive)
16,Cn1c(=O)cc(SCC(=O)NCC2CCCO2)c2ccc(Cl)cc21 (stereo not given),10% (inactive)
17,Cc1ccc2c(Cl)cc(Cl)c(OCc3c(C)noc3C)c2n1,0% (inactive)
18,CC1(C)C(c2cccs2)=[N+]([O-])C2(CCCCC/C2=N\O)N1O (stereo not given),6% (inactive)
19,Cc1ccc(S(=O)(=O)N2CCCN(S(=O)(=O)C3CCS(=O)(=O)C3)CC2)cc1 (stereo not given),2% (inactive)
20,CO[C@H]1C=CO[C@@]2(C)Oc3c(C)c(O)c4c(O)c(c(C=NN5CCN(C)CC5)c(O)c4c3C2=O)NC(=O)C(C)=CC=C[C@H](C)[C@H](O)[C@@H](C)[C@@H](O)[C@@H](C)[C@H](OC(C)=O)[C@@H]1C,3% (inactive)

row,Structure (SMILES),inhibition
1,Cc1ccc(C2CC(c3ccc(C)cc3)n3nc(N)nc3N2)cc1 (stereo not given),5% (inactive)
2,CCc1nc(SCC(=O)NCc2ccco2)c2c3c(sc2n1)CCCC3,4% (inactive)
3,O=C(Cn1cnc2c(nnn2Cc2ccc(Cl)cc2)c1=O)NCC1CCCO1 (stereo not given),0% (inactive)
4,Cc1ccc(Nc2cc(-n3nc(C)cc3C)ncn2)cc1,0% (inactive)
5,CCSc1ccccc1C(=O)Nc1cccc(OC)c1,0% (inactive)
6,CCn1cc(C2Nc3ccccc3C(=O)N2O)c(C)n1 (stereo not given),0% (inactive)
7,Cc1cc(C)cc(N2C(=O)C3C4C=CC(C4)C3C2=O)c1 (stereo not given),0% (inactive)
8,O=C(CCN1CCN(c2ccc(F)cc2)CC1)Nc1ccccc1F,1% (inactive)
9,CCOCCn1cnc2sc(C(=O)NCC(=O)OCC)c(C)c2c1=O,10% (inactive)
10,C=CCNc1nc2c(c(=O)n(C)c(=O)n2C)n1CCCCCC,0% (inactive)
11,OC(CN1CCN(c2ccccc2)CC1)c1ccc2c(c1)CCN2 (stereo not given),0% (inactive)
12,Cc1oc2nc(SCCCC(=O)NCCCO)nc(N)c2c1C,2% (inactive)
13,COc1cccc(C(=O)Nc2ccc(C)cc2)c1,1% (inactive)
14,O=C(Nc1ccc2c(c1)OCCO2)C1CCCN(S(=O)(=O)c2cnc[nH]2)C1 (stereo not given),0% (inactive)
15,O=C(Oc1cc2oc(=O)c3c(c2cc1Cl)CCCC3)c1ccco1,0% (inactive)
16,Cc1nc(CCNC(=O)c2ccccc2)cs1,0% (inactive)
17,COc1ccc(/C(O)=C2/C(=O)C(=O)N(CCCN(C)C)C2c2ccc(Cl)cc2)cc1OC (stereo not given),3% (inactive)
18,CC(=O)Nc1ccc(S(=O)(=O)n2cnc(C)c2)cc1,3% (inactive)
19,Oc1cccc(Nc2nc(NCC3CCCO3)c3ccccc3n2)c1 (stereo not given),1% (inactive)
20,CC(C)(C)n1nnnc1CN1CCC(NC(=O)NC2CCCCC2)CC1,0% (inactive)
